For orientation: inhibition means the change of the read-out against control, counted positive when it falls.

Structures are written as SMILES. A number with no mark means an inactive call. For some of these results: Potency and affinity values are given separately. Active and inactive are the calls of the source. Unless noted, no rule for the calls is given here.

The text below walks through data of PubChem BioAssay.

A short description of test [1]: antimalarial activity against Dd2 strain (AID 2302;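 active = growth inhibition above 50% at the single 2 µM test dose, taken to imply half-maximal potency below 2 µM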;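 also: 0% = DMSO untreated growth and 100% = chloroquine plus artemisinin killed control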). Conditions: P. falciparum Dd2 in RBCs, LDH growth readout, 72 h; at 2 µM; hits give high values.
Test [2] can be described thus: human hepatoma cell viability loss – ATP luminescence, cytotoxicity control for P. falciparum antimalarial project, primary screen (AID 2303;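 active = inhibition above 50%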;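 also: 0% = DMSO wells and 100% = digitonin-killed cells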). The following applies: HepG2 viability, 24-48 h, at 10 µM, hits give high values.
Test [3] concerns the target L-lactate dehydrogenase (Plasmodium falciparum (isolate CDC / Honduras)) (UniProt Q27743). Kind of test: PfLDH activity inhibition – cell lysate, 3D7 strain, counter-screen for P. falciparum growth inhibition project (AID 2304).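 Also: 0% = vehicle and 100% = reference inhibitor.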 Conditions: P. falciparum 3D7 crude extract, LDH APAD/NBT absorbance; at 2 µM; hits give high values. (A counterscreen serves to expose hits that act by an unwanted route or on another target.)

A short description of test [4]: inhibition of 3D7 malaria parasite growth – strain 3D7 (AID 2306).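 Also: 0% = DMSO wells and 100% = chloroquine plus artemisinin control wells.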 Conditions: P. falciparum 3D7 erythrocytic growth, LDH absorbance, 72 h; at 2 µM; hits give high values.
Test [5] concerns the target Calcium-dependent protein kinase 1 (Plasmodium falciparum (isolate 3D7)) (UniProt P62344). Kind of test: PfCDPK1 kinase inhibitors, biochemical, TCAMS library (AID 1159585; cut-off not given, nearly all actives have IC50 up to about 0.98 µM;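 also: inhibitors leave more ATP so luminescence rises with inhibition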). Conditions: recombinant PfCDPK1, Kinase-Glo ATP depletion luminescence.
Test [6] addresses Plasmodium falciparum protein kinase 6 (PK6, PF3D7_1337100) (UniProt Q8IDW1). The experiment in a line: PfPK6 kinase inhibitors, biochemical, TCAMS library (AID 1159586). The following applies: recombinant PfPK6, Kinase-Glo ATP depletion luminescence. In general terms: Kinase-Glo reads ATP consumption through a luciferase reaction.
In test [7] the target is Protein kinase 7 (PK7), Plasmodium falciparum 3D7 (PF3D7_0213400) (UniProt Q7YTF7). Kind of test: inhibition of Plasmodium PK7 catalytic activity – biochemical, TCAMS antimalarial set, Kinase-Glo luminescence (AID 1159587). The following applies: recombinant PfPK7, Kinase-Glo ATP depletion luminescence.
In test [8] the target is Calcium-dependent protein kinase 4 (Plasmodium falciparum (isolate 3D7)) (UniProt Q8IBS5). Kind of test: PfCDPK4 kinase inhibitors, biochemical, TCAMS library (AID 1159588; cut-off not given, nearly all actives have IC50 up to about 0.91 µM). The following applies: recombinant PfCDPK4, Kinase-Glo ATP depletion luminescence.
Chain of Calcium-dependent protein kinase 4 (Plasmodium falciparum (isolate 3D7)) (Q8IBS5 whole entry, looked up): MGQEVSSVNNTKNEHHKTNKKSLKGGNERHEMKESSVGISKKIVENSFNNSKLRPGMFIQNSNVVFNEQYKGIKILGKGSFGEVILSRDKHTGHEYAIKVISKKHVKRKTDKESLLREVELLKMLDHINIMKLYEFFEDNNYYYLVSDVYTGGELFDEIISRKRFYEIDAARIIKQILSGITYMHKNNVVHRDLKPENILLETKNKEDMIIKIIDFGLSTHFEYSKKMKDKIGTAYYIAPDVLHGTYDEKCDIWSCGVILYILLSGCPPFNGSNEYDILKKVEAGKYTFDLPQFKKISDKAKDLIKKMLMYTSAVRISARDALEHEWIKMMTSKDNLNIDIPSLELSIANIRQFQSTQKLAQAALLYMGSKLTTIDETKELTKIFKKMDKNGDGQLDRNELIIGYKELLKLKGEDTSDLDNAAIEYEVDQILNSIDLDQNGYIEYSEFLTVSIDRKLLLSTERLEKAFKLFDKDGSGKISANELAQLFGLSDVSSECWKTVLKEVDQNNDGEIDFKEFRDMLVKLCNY

Chain of L-lactate dehydrogenase (Plasmodium falciparum (isolate CDC / Honduras)) (Q27743 whole entry, looked up): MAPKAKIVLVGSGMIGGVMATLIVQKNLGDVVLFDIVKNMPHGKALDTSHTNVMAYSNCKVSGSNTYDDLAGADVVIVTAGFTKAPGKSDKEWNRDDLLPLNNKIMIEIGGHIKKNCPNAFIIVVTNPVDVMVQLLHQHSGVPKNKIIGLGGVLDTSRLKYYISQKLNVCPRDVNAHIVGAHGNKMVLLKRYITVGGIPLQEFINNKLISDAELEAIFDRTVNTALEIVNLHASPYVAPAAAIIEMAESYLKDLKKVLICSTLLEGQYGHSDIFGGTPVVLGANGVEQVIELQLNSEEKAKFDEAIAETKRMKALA
Chain of Calcium-dependent protein kinase 1 (Plasmodium falciparum (isolate 3D7)) (P62344 whole entry, looked up): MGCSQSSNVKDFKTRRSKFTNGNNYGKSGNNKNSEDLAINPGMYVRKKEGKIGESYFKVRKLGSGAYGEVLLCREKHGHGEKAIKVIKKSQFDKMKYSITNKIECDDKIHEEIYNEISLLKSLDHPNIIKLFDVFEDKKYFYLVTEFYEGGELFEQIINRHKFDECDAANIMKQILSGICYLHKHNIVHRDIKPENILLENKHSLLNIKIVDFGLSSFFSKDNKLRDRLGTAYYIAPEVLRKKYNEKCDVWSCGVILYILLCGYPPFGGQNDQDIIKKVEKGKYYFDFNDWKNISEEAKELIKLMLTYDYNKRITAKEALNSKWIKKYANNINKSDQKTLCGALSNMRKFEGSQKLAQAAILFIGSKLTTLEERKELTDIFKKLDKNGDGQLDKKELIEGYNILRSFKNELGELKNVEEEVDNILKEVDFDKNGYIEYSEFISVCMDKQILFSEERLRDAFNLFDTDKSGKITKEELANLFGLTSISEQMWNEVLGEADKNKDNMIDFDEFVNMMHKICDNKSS
Chain of Plasmodium falciparum protein kinase 6 (PK6, PF3D7_1337100) (Q8IDW1 1-305): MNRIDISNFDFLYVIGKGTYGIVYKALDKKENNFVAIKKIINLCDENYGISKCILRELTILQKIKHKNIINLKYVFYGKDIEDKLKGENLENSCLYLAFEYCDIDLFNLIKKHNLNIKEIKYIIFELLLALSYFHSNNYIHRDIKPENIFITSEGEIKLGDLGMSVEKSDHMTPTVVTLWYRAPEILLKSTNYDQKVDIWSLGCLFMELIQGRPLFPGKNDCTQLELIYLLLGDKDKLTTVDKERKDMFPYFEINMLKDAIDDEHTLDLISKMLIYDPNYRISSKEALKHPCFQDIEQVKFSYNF
Chain of Protein kinase 7 (PK7), Plasmodium falciparum 3D7 (PF3D7_0213400) (Q7YTF7 1-343): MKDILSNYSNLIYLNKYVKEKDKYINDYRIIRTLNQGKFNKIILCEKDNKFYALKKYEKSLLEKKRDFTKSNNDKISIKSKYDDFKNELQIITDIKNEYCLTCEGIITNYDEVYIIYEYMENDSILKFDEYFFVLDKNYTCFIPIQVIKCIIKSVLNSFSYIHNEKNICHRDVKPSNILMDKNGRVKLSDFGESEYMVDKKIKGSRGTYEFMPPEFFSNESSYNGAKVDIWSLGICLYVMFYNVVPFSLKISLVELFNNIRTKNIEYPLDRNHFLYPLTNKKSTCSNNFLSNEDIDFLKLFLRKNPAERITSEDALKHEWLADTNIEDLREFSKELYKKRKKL

As for `CN(C)CCC1CCN(CCS(=O)(=O)c2cccc(Nc3ncc(-c4cccc(F)c4)cn3)c2)CC1`, the growth inhibition in test [1] was 12%; in test [4] it was 96% (active). For the same compound, the inhibition in test [2] is 59% (active); in test [3] it was -2%. Moreover, the result in test [5], in test [6], in test [7] and in test [8] was inactive.

In the case of `CN1CCN(CCCN(Cc2cccc(-c3ccc(CNCc4ccc5c(c4)OCO5)cc3)c2)C(=O)Nc2ccccc2)CC1`, the growth inhibition is 69% (active) in test [1] and 98% (active) in test [4]. Also, the inhibition was 39% in test [2] and 4% in test [3]. Also, the result in test [5], in test [6], in test [7] and in test [8] was inactive.

Take `CN(C)CCOc1cccc(-c2cnc(N)c(-c3nc4ccc(S(C)(=O)=O)cc4[nH]3)c2)c1`: the growth inhibition in test [1] was 82% (active); in test [4], 100% (active). For the same compound, the inhibition in test [2] is 39%; in test [3] it was 1%. The result in test [5], in test [6], in test [7] and in test [8] was inactive.

In the case of `CNS(=O)(=O)CCNCc1ccc(-c2ccc3ncnc(Nc4ccc(OCc5ccccc5)cc4)c3c2)o1`, the growth inhibition in test [1] was 26%; in test [4] it was 101% (active). For the same compound, the inhibition in test [2] was 19%; in test [3], -3%. The outcome in test [5], in test [6], in test [7] and in test [8] was inactive.

As to `O=C(CNC1CCCCC1)Nc1cccc(C(=O)Nc2cccc(C(F)(F)F)c2)c1`, the values for the growth inhibition in test [1] and in test [4] were 80% (active) and 93% (active), respectively. Besides, the inhibition was 17% in test [2] and -6% in test [3]. For the same compound, the outcome in test [5], in test [6], in test [7] and in test [8] was inactive.

Turning to `Clc1ccc(OCCC2CCN(CCCCCCCN3CCC(CCOc4ccc(Cl)c(Cl)c4)CC3)CC2)cc1Cl`, the growth inhibition in test [1] is 82% (active); in test [4] it was 99% (active). Moreover, the values for the inhibition in test [2] and in test [3] were 100% (active) and -5%, respectively. In addition, the result in test [5], in test [6], in test [7] and in test [8] was inactive.

For the compound `COc1ccc2ccccc2c1CCCCN1CCN(CC(c2ccc(F)cc2)N2CCC2)CC1` (stereo not given), the values for the growth inhibition in test [1] and in test [4] were 51% (active) and 98% (active), respectively. The inhibition is 51% (active) in test [2] and 9% in test [3]. For the same compound, the result in test [5], in test [6], in test [7] and in test [8] was inactive.

As to `Cn1nccc1C(=O)NCCNCc1cccc(-c2ccc(-c3nc4ccccc4[nH]3)s2)c1`, the figures for the growth inhibition in test [1] and in test [4] were 94% (active) and 100% (active), respectively. The inhibition in test [2] was 22%; in test [3], -4%. Besides, the outcome in test [5], in test [6], in test [7] and in test [8] was inactive.

As for `NC1=NC(c2ccccc2)(c2ccccc2)C(=O)N1CCCCc1ccccc1`, the growth inhibition in test [1] was 81% (active); in test [4] it was 96% (active). In addition, the inhibition was 14% in test [2] and -2% in test [3]. In addition, the outcome in test [5], in test [6], in test [7] and in test [8] was inactive.

Turning to `CC(=O)Nc1ccc2[nH]cc(C3CCN(CC4CCC(NC(=O)/C=C/c5ccccc5Cl)CC4)CC3)c2n1` (stereo not given), the growth inhibition in test [1] was 79% (active); in test [4], 101% (active). In addition, the inhibition was 16% in test [2] and -1% in test [3]. Moreover, the outcome in test [5], in test [6], in test [7] and in test [8] was inactive.

For `CCNC(=O)NC1CCN(Cc2c(-c3cccs3)nc3ccccc3c2C(=O)N[C@@H](C)C2CCCCC2)CC1`, the growth inhibition in test [1] was 96% (active); in test [4] it was 95% (active). Moreover, the inhibition was -1% in test [2] and -2% in test [3]. Also, the result in test [5], in test [6], in test [7] and in test [8] was inactive.

Regarding `Cc1cc(N[C@@H](Cc2ccccc2)C(=O)NCCOc2ccccc2)nc(NCCc2cccs2)n1`, the growth inhibition was 32% in test [1] and 95% (active) in test [4]. Further, the inhibition was 8% in test [2] and 0% in test [3]. The result in test [5], in test [6], in test [7] and in test [8] was inactive.

As to `COc1ccc(NC(=O)C2c3ccccc3C(=O)N(C3CCCC3)C2c2cccs2)cc1` (stereo not given), the growth inhibition in test [1] is 75% (active); in test [4] it was 93% (active). In addition, the figures for the inhibition in test [2] and in test [3] were 0% and -1%, respectively. The outcome in test [5], in test [6], in test [7] and in test [8] was inactive.

With `Cc1nn(-c2cccc(Cl)c2)c2c1C(C(=O)c1ccc3c(c1)OCO3)CC(=O)N2` (stereo not given), the values for the growth inhibition in test [1] and in test [4] were 95% (active) and 98% (active), respectively. Besides, the inhibition is 5% in test [2] and -5% in test [3]. Moreover, the outcome in test [5], in test [6], in test [7] and in test [8] was inactive.

Take `COc1ccc(-c2cccc(NC(=O)c3cccc(Cl)c3)c2)cc1CN1CCCC1`: the results for the growth inhibition in test [1] and in test [4] were 66% (active) and 99% (active), respectively. Moreover, the values for the inhibition in test [2] and in test [3] were 45% and 1%, respectively. The outcome in test [5], in test [6], in test [7] and in test [8] was inactive.

On to `O=C(NCCOc1ccccc1)[C@H](Cc1ccccc1)Nc1ccnc(NCC2CCCCC2)n1`, for which the growth inhibition in test [1] was 73% (active); in test [4], 96% (active). Besides, the inhibition is 80% (active) in test [2] and 5% in test [3]. Besides, the outcome in test [5], in test [6], in test [7] and in test [8] was inactive.

Regarding `COc1cc(C=Cc2ccc3ccccc3n2)cc(Br)c1OCC(=O)N(C)C`, the figures for the growth inhibition in test [1] and in test [4] were 87% (active) and 99% (active), respectively. In addition, the inhibition in test [2] was 28%; in test [3], 3%. Besides, the outcome in test [5], in test [6], in test [7] and in test [8] was inactive.

With `Cn1nc(-c2ccc(NC(=O)Nc3cc(C(F)(F)F)cc(C(F)(F)F)c3)c(F)c2)c2cnc(NCCN3CCOCC3)nc21`, the growth inhibition in test [1] was 37%; in test [4], 94% (active). Besides, the inhibition is 43% in test [2] and -6% in test [3]. Also, the outcome in test [5], in test [6], in test [7] and in test [8] was inactive.

For `Cc1cccc2[nH]c(-c3ccc(-c4cccc(CNCc5ccccc5)c4)s3)nc12`, the values for the growth inhibition in test [1] and in test [4] were 50% (active) and 99% (active), respectively. Further, the inhibition in test [2] is 3%; in test [3], -3%. For the same compound, the outcome in test [5], in test [6], in test [7] and in test [8] was inactive.

As for `CCc1ccc(S(=O)(=O)Nc2ccc(CCN(C)C3CCN(C)CC3)cc2)cc1`, the growth inhibition in test [1] is 9%; in test [4], 86% (active). The inhibition in test [2] is 25%; in test [3] it was -4%. For the same compound, the result in test [5], in test [6], in test [7] and in test [8] was inactive.
